Results as given in publication PMC7862700, “An all-to-all approach to the identification of sequence-specific readers for epigenetic DNA modifications on cytosine”.

Tests used:
Assay in all cases: DAPPL (digital affinity profiling via proximity ligation, sequencing); 10 mM Tris-HCl pH 7.5, 50 mM NaCl, 1 mM DTT, 4% glycerol, room temperature, 30 min; GST-TFs on glutathione beads, 16-mer random dsDNA library, 0.1% formaldehyde crosslink after washing; high values mean tight binding
FEV = target: T1, FEV (Homo sapiens, UniProt Q99581 1-238); conditions: protein: recombinant; tags: N-terminal GST; dsDNA, one strand shown
T1 sequence: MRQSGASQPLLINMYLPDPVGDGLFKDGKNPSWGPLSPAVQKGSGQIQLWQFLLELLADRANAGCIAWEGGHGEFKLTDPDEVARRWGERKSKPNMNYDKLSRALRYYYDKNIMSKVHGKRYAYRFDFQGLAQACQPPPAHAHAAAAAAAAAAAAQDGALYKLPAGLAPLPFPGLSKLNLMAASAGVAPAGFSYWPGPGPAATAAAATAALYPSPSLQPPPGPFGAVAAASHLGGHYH
Method in brief: (§1)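 Sequencing on an Illumina NextSeq500 followed washing, crosslinking with 0.1% formaldehyde, proximity ligation (BsaI/T4 ligase, 1 h, 37 °C) and PCR amplification of pools that had been incubated for 30 min at room temperature with 200 nmole of a random double-stranded 16-mer DNA library in Tris/NaCl/DTT/glycerol buffer. Each pool held DNA-barcoded human transcription factors, expressed in yeast as GST fusions and captured on glutathione beads, plus a tag-only sample. Binding signal is a hexamer's read frequency for a factor divided by its frequency in the tag-only sample.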

ETV5 = ETV5 (Homo sapiens, UniProt P41161 1-510); conditions: protein: recombinant; tags: N-terminal GST; dsDNA, one strand shown
Method in brief: as §1

HSF1 = HSF1 (Homo sapiens, UniProt Q00613 1-529); conditions: protein: recombinant; tags: N-terminal GST; chain copies: 3; dsDNA, one strand shown
Method in brief: as §1

SPIC = target: T2, SPIC (Homo sapiens, UniProt Q8N5J4 1-248); conditions: protein: recombinant; tags: N-terminal GST; dsDNA, one strand shown
T2 sequence: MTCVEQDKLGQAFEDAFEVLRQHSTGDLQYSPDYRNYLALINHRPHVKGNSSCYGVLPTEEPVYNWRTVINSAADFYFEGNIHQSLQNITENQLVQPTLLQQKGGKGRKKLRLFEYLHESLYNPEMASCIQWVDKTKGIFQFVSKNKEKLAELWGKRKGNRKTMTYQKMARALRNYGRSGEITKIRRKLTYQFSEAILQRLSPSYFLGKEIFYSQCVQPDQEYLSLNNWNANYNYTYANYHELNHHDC
Method in brief: as §1

ELF4 = ELF4 (Homo sapiens, UniProt Q99607 1-663); conditions: protein: recombinant; tags: N-terminal GST; dsDNA, one strand shown
Method in brief: as §1

ELK4 = target: T3, ELK4 (Homo sapiens, UniProt P28324-2 1-405); conditions: protein: recombinant; tags: N-terminal GST; dsDNA, one strand shown
T3 sequence: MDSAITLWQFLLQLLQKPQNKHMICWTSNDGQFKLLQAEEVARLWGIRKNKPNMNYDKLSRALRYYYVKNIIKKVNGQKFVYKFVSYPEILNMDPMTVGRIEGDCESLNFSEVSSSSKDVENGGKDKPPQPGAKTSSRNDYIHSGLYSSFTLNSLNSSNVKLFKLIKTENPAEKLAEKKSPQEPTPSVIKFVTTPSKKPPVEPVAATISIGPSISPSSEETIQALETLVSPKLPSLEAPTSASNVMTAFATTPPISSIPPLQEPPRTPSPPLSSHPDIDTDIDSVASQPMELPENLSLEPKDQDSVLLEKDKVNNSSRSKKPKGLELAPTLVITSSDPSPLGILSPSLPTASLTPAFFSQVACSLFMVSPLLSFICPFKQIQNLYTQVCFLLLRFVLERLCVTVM
Method in brief: as §1

ETV2 = target: T4, ETV2 (Homo sapiens, UniProt O00321 1-342); conditions: protein: recombinant; tags: N-terminal GST; dsDNA, one strand shown
T4 sequence: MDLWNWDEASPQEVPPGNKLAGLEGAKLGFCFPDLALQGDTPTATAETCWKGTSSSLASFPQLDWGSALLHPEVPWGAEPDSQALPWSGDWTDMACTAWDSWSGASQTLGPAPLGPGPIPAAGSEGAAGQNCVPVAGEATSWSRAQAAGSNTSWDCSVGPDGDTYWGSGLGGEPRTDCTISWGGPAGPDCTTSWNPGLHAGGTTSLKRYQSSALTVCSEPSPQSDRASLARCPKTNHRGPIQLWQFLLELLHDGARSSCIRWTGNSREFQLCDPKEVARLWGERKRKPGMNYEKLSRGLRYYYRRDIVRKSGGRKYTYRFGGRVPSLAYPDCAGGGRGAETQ
Method in brief: as §1

ELF3 = target: T5, ELF3 (Homo sapiens, UniProt P78545 1-371); conditions: protein: recombinant; tags: N-terminal GST; dsDNA, one strand shown
T5 sequence: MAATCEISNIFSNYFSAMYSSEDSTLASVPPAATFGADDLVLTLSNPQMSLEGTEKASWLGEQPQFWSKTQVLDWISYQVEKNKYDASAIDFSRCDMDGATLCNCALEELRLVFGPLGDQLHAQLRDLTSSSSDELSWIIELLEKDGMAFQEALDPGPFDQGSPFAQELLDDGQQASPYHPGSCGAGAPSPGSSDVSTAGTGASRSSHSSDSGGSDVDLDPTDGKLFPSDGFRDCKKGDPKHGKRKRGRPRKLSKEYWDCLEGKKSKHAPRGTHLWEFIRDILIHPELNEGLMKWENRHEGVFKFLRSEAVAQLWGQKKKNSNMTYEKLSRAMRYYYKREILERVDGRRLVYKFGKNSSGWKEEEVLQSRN
Method in brief: as §1

CRX = CRX (Homo sapiens, UniProt O43186 1-299); conditions: protein: recombinant; tags: N-terminal GST; dsDNA, one strand shown
Method in brief: as §1

ETV1 = ETV1 (Homo sapiens, UniProt P50549 1-477); conditions: protein: recombinant; tags: N-terminal GST; dsDNA, one strand shown
Method in brief: as §1

ERF = target: T6, ERF (Homo sapiens, UniProt P50548 1-548); conditions: protein: recombinant; tags: N-terminal GST; dsDNA, one strand shown
T6 sequence: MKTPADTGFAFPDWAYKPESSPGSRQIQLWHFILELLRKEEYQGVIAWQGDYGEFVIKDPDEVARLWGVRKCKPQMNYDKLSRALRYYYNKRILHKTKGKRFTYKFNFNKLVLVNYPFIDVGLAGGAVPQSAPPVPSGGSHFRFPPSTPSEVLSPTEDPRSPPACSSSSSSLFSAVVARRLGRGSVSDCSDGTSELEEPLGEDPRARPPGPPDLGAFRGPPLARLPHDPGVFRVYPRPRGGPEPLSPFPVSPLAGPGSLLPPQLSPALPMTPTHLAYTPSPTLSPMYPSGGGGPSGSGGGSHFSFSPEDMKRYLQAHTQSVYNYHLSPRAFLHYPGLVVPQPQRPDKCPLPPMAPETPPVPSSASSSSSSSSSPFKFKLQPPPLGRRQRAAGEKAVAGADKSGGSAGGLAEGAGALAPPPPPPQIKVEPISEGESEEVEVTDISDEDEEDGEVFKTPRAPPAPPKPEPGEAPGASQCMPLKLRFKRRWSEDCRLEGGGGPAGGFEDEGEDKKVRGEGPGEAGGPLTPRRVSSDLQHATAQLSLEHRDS
Method in brief: as §1

ETV3L = target: T7, ETV3L (Homo sapiens, UniProt Q6ZN32 1-361); conditions: protein: recombinant; tags: N-terminal GST; dsDNA, one strand shown
T7 sequence: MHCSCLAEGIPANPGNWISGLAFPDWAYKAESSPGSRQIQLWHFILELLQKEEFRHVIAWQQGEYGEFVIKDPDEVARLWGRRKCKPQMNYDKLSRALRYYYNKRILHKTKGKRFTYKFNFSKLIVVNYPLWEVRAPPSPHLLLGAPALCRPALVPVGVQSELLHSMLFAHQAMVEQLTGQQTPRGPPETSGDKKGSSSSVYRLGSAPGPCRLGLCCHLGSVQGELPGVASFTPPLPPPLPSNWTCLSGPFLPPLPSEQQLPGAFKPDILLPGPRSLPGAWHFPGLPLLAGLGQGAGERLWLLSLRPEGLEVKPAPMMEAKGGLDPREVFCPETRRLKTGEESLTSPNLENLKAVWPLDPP
Method in brief: as §1

ETS2 = target: T8, ETS2 (Homo sapiens, UniProt P15036 1-469); conditions: protein: recombinant; tags: N-terminal GST; dsDNA, one strand shown
T8 sequence: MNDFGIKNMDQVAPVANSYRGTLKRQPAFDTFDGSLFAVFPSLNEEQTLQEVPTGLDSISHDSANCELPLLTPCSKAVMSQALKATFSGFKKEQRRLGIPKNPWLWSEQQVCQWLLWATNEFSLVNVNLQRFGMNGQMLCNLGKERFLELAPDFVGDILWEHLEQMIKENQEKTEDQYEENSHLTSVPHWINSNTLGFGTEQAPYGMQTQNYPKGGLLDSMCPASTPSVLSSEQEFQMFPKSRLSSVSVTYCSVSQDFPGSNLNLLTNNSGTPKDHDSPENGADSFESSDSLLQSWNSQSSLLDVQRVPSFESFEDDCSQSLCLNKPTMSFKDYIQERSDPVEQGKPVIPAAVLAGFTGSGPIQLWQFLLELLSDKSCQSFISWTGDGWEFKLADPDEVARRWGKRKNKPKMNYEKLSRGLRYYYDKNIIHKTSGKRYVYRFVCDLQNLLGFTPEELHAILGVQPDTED
Method in brief: as §1

SPDEF = target: T9, SPDEF (Homo sapiens, UniProt O95238 1-335); conditions: protein: recombinant; tags: N-terminal GST; dsDNA, one strand shown
T9 sequence: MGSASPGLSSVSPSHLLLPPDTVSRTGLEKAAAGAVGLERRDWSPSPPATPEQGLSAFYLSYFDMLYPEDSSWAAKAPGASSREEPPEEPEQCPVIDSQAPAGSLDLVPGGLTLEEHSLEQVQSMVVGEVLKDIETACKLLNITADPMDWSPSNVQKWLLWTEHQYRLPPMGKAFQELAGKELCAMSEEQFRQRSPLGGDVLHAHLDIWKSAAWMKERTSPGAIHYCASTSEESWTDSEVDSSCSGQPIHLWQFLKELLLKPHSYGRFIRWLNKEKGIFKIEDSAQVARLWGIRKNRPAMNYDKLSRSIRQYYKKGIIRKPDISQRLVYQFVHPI
Method in brief: as §1

ETV7 = target: T10, ETV7 (Homo sapiens, UniProt Q9Y603 1-341); conditions: protein: recombinant; tags: N-terminal GST; dsDNA, one strand shown
T10 sequence: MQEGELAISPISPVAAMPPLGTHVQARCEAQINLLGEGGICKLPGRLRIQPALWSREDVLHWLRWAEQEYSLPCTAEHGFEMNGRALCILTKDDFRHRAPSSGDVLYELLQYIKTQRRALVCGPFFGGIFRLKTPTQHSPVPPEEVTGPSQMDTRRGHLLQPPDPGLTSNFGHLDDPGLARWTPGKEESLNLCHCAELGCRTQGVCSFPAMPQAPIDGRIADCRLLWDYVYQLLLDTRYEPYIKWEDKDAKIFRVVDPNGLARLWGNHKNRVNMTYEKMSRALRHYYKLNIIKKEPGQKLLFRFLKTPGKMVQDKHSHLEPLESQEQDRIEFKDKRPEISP
Method in brief: as §1

ELF5 = target: T11, ELF5 (Homo sapiens, UniProt Q9UKW6-2 1-255); conditions: protein: recombinant; tags: N-terminal GST; dsDNA, one strand shown
T11 sequence: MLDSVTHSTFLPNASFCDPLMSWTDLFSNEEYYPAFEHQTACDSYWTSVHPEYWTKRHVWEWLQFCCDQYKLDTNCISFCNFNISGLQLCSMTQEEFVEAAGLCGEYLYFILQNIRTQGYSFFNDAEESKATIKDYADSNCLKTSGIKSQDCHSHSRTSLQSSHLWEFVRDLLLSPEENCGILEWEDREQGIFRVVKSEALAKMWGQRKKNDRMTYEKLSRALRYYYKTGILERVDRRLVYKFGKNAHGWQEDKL
Method in brief: as §1

ETV3 = target: T12, ETV3 (Homo sapiens, UniProt P41162-2 1-143); conditions: protein: recombinant; tags: N-terminal GST; dsDNA, one strand shown
T12 sequence: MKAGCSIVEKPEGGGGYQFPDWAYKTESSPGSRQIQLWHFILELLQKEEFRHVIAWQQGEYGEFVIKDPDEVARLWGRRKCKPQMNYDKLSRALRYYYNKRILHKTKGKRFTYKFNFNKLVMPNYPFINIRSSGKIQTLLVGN
Method in brief: as §1

ETV6 = ETV6 (Homo sapiens, UniProt P41212 1-452); conditions: protein: recombinant; tags: N-terminal GST; dsDNA, one strand shown
Method in brief: as §1

Chain of HSF1 (Q00613 whole entry): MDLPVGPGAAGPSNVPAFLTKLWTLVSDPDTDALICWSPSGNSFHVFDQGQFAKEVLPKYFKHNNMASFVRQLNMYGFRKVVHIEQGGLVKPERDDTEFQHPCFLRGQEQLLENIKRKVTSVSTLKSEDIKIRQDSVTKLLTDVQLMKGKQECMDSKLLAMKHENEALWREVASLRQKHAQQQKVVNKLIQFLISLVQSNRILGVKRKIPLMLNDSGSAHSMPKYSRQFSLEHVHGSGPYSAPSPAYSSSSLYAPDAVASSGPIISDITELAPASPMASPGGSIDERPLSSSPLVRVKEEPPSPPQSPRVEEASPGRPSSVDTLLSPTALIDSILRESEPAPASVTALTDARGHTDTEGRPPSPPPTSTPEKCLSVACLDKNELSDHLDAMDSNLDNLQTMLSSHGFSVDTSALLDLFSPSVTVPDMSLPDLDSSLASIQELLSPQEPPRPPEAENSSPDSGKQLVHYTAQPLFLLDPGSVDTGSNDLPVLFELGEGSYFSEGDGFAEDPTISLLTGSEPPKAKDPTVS
Chain of ELF4 (Q99607 whole entry): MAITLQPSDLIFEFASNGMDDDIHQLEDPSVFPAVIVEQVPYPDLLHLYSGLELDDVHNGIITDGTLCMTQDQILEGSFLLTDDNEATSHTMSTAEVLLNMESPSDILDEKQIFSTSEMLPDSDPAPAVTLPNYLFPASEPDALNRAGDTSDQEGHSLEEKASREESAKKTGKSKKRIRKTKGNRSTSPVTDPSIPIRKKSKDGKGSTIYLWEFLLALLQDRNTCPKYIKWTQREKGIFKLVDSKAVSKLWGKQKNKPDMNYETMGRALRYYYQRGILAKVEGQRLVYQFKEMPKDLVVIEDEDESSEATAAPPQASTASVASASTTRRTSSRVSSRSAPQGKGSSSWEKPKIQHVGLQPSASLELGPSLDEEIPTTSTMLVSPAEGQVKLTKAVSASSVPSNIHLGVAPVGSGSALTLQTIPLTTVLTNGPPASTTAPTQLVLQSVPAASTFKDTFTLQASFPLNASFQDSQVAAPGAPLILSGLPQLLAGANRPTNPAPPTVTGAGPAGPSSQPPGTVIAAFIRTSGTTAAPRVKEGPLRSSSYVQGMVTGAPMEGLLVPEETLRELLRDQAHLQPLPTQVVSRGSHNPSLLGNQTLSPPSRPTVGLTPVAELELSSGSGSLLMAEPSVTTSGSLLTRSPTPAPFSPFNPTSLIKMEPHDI
Chain of CRX (O43186 whole entry): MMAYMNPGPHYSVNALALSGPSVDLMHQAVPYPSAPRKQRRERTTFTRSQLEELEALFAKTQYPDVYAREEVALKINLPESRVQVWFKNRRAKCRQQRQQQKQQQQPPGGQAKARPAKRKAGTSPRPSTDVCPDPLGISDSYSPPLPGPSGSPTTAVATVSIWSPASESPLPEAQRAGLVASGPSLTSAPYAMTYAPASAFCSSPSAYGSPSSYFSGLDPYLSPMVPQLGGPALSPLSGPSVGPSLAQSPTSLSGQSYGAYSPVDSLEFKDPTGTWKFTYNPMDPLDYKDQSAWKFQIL
Chain of ETV1 (P50549 whole entry): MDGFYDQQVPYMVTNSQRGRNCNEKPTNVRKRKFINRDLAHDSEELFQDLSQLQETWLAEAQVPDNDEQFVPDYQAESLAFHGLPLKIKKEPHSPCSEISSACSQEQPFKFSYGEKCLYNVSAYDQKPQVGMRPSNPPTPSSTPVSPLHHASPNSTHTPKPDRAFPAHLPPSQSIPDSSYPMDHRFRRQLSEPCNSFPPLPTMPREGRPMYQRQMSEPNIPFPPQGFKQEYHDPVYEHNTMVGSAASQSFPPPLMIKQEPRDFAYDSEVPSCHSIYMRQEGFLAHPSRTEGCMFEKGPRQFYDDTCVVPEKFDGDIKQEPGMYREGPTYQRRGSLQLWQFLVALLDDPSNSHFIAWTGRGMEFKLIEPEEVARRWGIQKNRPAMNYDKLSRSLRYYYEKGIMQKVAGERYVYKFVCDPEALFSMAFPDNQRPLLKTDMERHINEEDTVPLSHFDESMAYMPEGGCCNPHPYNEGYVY
Chain of ETV5 (P41161 whole entry): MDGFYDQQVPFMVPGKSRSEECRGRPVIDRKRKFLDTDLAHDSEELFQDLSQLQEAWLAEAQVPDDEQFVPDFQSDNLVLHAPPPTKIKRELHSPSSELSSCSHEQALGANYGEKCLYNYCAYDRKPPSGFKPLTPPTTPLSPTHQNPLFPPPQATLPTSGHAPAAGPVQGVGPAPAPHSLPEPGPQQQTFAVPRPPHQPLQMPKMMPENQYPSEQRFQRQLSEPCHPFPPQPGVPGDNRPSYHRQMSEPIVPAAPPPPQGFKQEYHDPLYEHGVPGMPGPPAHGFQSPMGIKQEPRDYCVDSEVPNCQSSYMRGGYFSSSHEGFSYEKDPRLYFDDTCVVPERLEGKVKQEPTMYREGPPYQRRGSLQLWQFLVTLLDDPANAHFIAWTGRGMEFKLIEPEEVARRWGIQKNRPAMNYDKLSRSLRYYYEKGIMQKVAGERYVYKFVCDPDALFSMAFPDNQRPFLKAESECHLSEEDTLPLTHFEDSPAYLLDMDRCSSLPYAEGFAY
Chain of ETV6 (P41212 whole entry): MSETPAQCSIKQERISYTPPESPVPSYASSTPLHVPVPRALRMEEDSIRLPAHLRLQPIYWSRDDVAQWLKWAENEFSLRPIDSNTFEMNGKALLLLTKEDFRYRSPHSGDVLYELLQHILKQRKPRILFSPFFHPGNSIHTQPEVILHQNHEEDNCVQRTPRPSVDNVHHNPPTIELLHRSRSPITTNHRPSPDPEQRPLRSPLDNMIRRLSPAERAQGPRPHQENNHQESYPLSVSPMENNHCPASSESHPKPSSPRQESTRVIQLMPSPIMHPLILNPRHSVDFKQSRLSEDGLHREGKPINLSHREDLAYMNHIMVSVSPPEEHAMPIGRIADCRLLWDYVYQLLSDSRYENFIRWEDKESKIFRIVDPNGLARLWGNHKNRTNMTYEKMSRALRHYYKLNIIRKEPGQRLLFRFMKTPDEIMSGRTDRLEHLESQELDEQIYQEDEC

With CTAAAC the binding signal (FEV) was 1.21 fold enrichment (6-mer frequency, TF over GST control), the binding signal (ETV5) was 1.18 fold enrichment (6-mer frequency, TF over GST control) and the binding signal (HSF1) was 1.26 fold enrichment (6-mer frequency, TF over GST control). For the same sequence, the binding signal (SPIC) was 1.18 fold enrichment (6-mer frequency, TF over GST control), the binding signal (ELF4) was 1.26 fold enrichment (6-mer frequency, TF over GST control) and the binding signal (ELK4) was 1.26 fold enrichment (6-mer frequency, TF over GST control). For the same sequence, the binding signal (ETV2) was 1.33 fold enrichment (6-mer frequency, TF over GST control), the binding signal (ELF3) was 1.18 fold enrichment (6-mer frequency, TF over GST control) and the binding signal (CRX) was 1.47 fold enrichment (6-mer frequency, TF over GST control). For the same sequence, the binding signal (ETV1) was 1.24 fold enrichment (6-mer frequency, TF over GST control), the binding signal (ERF) was 1.17 fold enrichment (6-mer frequency, TF over GST control) and the binding signal (ETV3L) was 1.18 fold enrichment (6-mer frequency, TF over GST control). The binding signal (ETS2) was 1.19 fold enrichment (6-mer frequency, TF over GST control), the binding signal (SPDEF) was 1.22 fold enrichment (6-mer frequency, TF over GST control) and the binding signal (ETV7) was 1.2 fold enrichment (6-mer frequency, TF over GST control). The binding signal (ELF5) was 1.19 fold enrichment (6-mer frequency, TF over GST control), the binding signal (ETV3) was 1.25 fold enrichment (6-mer frequency, TF over GST control) and the binding signal (ETV6) was 1.17 fold enrichment (6-mer frequency, TF over GST control).
